Values joined by “and” are separate entries in the source; they are usually repeats but may differ in a detail not shown here. Equal entries are not always repeated. Active and inactive are the calls of the source. Unless noted, the call rests on the fitted dose curve; in most records, active means well fitted curve in the direction sought with a large enough effect; inconclusive means small, poorly fitted or top-dose-only effect, or another doubt; inactive means no such curve, though single readings can be large; an effect the other way counts as inactive or inconclusive.

Assay [1] is described as follows: Cell Viability - Jurkat (AID 426;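 active means dose-dependent loss of cell ATP signal giving a full or clear fitted curve, ranked by lower potency value; inconclusive means weak partial curve or response only at the top dose; inactive means no loss of viability signal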; further: potency means the concentration at half of the fitted maximal effect). The following applies: qHTS. Summed up: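 qHTS, 1536-well; Jurkat E6-1, 5000 cells/well, complete medium; cpd 40 hr, 37 °C; CellTiter-Glo 20 min RT; luminescence. AC50 by Hill fit.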
Background: In qHTS, concentration-response curves come from the screen itself.

Assay [2] can be described thus: Cell Viability - HepG2 (AID 433; calls by dose curve;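 further: potency means the concentration at half of the fitted maximal effect; potency for ATP loss meaning cytotoxicity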). The following applies: qHTS. The essentials: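 HepG2 hepatocellular carcinoma cells (1500/well) were treated with compounds for 40 h at 37 °C in complete medium; intracellular ATP was read by CellTiter-Glo luminescence. Data were normalized to DMSO and 100 uM tamoxifen, and AC50 came from Hill fits.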
In assay [3] the target is Mitogen-activated protein kinase 10 (Mus musculus) (UniProt Q61831). The experiment in a line: JNK3 AlphaScreen Assay (AID 530; active means well fitted curve in either direction with a large enough effect, not every such curve was filed as active; inconclusive means small, poorly fitted or top-dose-only effect, or another doubt;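 further: kinase came from lysate of stimulated human HepG2 cells; signal reports phosphorylation of biotinylated GST-cJun 1-79 at Ser73 with 10 µM ATP; on the % scale 0 is the no-effect control and ±100 the full control effect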). The following applies: JNK3 lysate, c-Jun phosphorylation; series mostly up to 57.1 µM. The essentials: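 Inhibitors reduce antibody binding to phosphorylated biotin-cJun, lowering AlphaScreen luminescence. Lysates from HepG2 cells pre-activated by IL-1beta plus TNF-alpha supplied JNK3; compounds were titrated.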
(Alpha assays give light when donor and acceptor beads are brought close together.)

The nature of assay [4]: MultiTox-Fluor Cytotoxicity Assay - LYMP1-002 - Dead Cells (AID 960). Further: nearly all actives have a fitted effect of over 60% in size. The following applies: LYMP1-002 lymphoblastoid cells, dead-cell protease fluorescence; series mostly up to 46.1 µM. The essentials:
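LYMP1-002 cells 2500/well; 5 hr 37 C pre-incubation; compound 16 hr 37 C; MultiTox-Fluor reagent 60 min RT; dead-cell fluor Ex/Em 485/520. Norm. to DMSO (0%) vs 15 uM tetraoctylammonium bromide (100%); Hill AC50.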

Assay [5] in a line: Cell Viability - LYMP2-024 (AID 988).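 Further: plate controls were DMSO only for no effect and 92 µM tetraoctylammonium bromide for full effect; nearly all actives have a fitted effect of over 60% in size.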 Particulars: LYMP2-024 lymphoblastoid cell viability; series mostly up to 92.2 µM. Summed up: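 Steps: seed 2500 cells/well, 5 hr 37 C; add compound, 24 hr 37 C; add CellTiter-Glo, 30 min room temperature; read luminescence. AC50 derived by Hill modelling of concentration-dependent ATP loss.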
The target in assay [6] is Estrogen receptor (Homo sapiens) (UniProt P03372). Briefly: qHTS assay for small molecule antagonists of estrogen receptor alpha signaling (AID 588513; active means well fitted curve in the direction sought with a large enough effect in the signal ratio, with a control signal flat, not every such curve was filed as active; inconclusive means small, poorly fitted or top-dose-only effect, or effect the other way, or a change in a side signal; inactive means no such curve, though single readings can be large or run the other way; the % refers to the signal ratio; further: potency means the concentration at half of the fitted maximal effect). Particulars: ER-alpha-UAS-bla HEK293, beta-lactamase ratio, antagonist mode; series mostly up to 76.9 µM. Summed up: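 ER-alpha-UAS-bla GripTite HEK 293 cells in medium with 2% charcoal/dextran-treated FBS were preincubated 4 h at 37 C, dosed with compound (1:2 titration), stimulated with 0.5nM 17-beta-estradiol for 18 h, then read by CCF4 beta-lactamase fluorescence.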

The target of assay [7] is Tumor necrosis factor (Homo sapiens) (UniProt P01375). The experiment in a line: qHTS assay to identify small molecules that stimulate Tumor Necrosis Factor-alpha (TNF-alpha) secretion (AID 651757; active means well fitted curve in the direction sought with a large enough effect in the signal ratio; inconclusive means small, poorly fitted or top-dose-only effect, or a change in a side signal; inactive means no such curve, though single readings can be large or run the other way; the % refers to the signal ratio; further: 0% is about no effect). The following applies: Human cells, HTRF 665/615 ratio; series mostly up to 92.2 µM. Summed up: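 Read-out is HTRF, a TR-FRET sandwich of cryptate- and XL665-labeled anti-TNF-alpha antibodies detecting cytokine secreted by THP-1 cells. Cells had been incubated with test compounds at 37 C for 17 hrs beforehand.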

For assay [8], the target named is Nuclear receptor ROR-gamma (Homo sapiens) (UniProt P51449). The experiment in a line: qHTS assay for small molecule antagonists of the retinoid-related orphan receptor gamma (ROR-gamma) signaling pathway (AID 651802). Further: nearly all actives have a fitted effect of over 60% in size. Further: potency means the concentration at half of the fitted maximal effect. The following applies: ROR-gamma antagonist cell reporter assay; series mostly up to 92.2 µM. Summed up:
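CHO, TET-inducible ROR + RORE-LUC reporter, 1536-well qHTS. Compound pinned, doxycycline added, 16hr 37C/5% CO2. ONE-Glo, 30 min RT, luminescence; signal drop scored as antagonism.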

Assay [9] can be described thus: Cell Viability - NIH 3T3 (AID 541).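 Further: plate controls were DMSO alone for no effect and tamoxifen positive control for full effect; nearly all actives have a fitted effect of over 25% in size.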 Particulars: NIH 3T3 cell viability, qHTS; activity change, negative = cytotoxicity: at 92.2 µM (top of the series). Summed up:
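Luminescent ATP signal (CellTiter-Glo) served as the viability read-out after NIH 3T3 cells were exposed to compounds over a concentration range for 40 hr at 37 °C. Hill-equation modelling of concentration-response data gave AC50.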

Assay [10] concerns the target Bile acid receptor (Homo sapiens) (UniProt Q96RI1). The experiment in a line: qHTS assay for small molecule agonists of farnesoid X receptor signaling (AID 588527; calls by dose curve;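 further: 0% = vehicle basal and 100% = reference agonist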). The following applies: HEK293T FXR-UAS-bla, beta-lactamase ratio, 16 h; stronger effect = higher value. Summed up: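 Read-out: beta-lactamase reporter fluorescence with CCF4 substrate in GeneBLAzer FXR-UAS-bla HEK293T cells, after 16 h compound exposure at 37 C. Response scaled between DMSO basal (0%) and chenodeoxycholic acid at 100 uM (100%).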

Assay [11] addresses Glucocorticoid receptor (Homo sapiens) (UniProt P04150). Briefly: qHTS assay for small molecule agonists of glucocorticoid receptor signaling (AID 588532; active means well fitted curve in the direction sought with a large enough effect in the signal ratio, with a control signal flat; inconclusive means small, poorly fitted or top-dose-only effect, or a change in a side signal; inactive means no such curve, though single readings can be large or run the other way; the % refers to the signal ratio;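 further: 100% = dexamethasone at 0.1 µM and 0% = DMSO only wells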). Particulars: HeLa MMTV-bla, beta-lactamase ratio, agonist, 18 h; stronger effect = higher value; percent of dexamethasone control, DMSO zero. Summed up:
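Titration series, up to 92 uM, applied to GRE-bla HeLa cells for 18 h at 37 C. Detection by CCF4 FRET substrate after 2 h at RT.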

The target is the same in assay [12]. Briefly: qHTS assay for small molecule antagonists of glucocorticoid receptor signaling (AID 588533; active means well fitted inhibition curve with a large enough effect in the signal ratio, with a control signal flat, not every such curve was filed as active; inconclusive means small, poorly fitted or top-dose-only effect, or effect the other way, or a change in a side signal; the % refers to the signal ratio;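 further: cells stimulated with 2 nM dexamethasone as agonist; on the % scale 0 is the no-effect control and ±100 the full control effect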). The following applies: HeLa MMTV-bla, GRE beta-lactamase ratio, antagonist mode, 18 h; series mostly up to 76.8 µM. Summed up:
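Antagonist-mode qHTS: compound titrations added to GRE-bla HeLa cells, then dexamethasone 2 nM final; 18 h, 37 C. CCF4 FRET fluorescence normalized to dexamethasone and DMSO; IC50 from Hill fit.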

Assay [13] deals with Peroxisome proliferator-activated receptor gamma (Homo sapiens) (UniProt P37231). Briefly: qHTS assay for small molecule agonists of peroxisome proliferator-activated receptor gamma signaling (AID 588536; active means well fitted curve in the direction sought with a large enough effect in the signal ratio, with a control signal flat, not every such curve was filed as active; inconclusive means small, poorly fitted or top-dose-only effect, or effect the other way, or a change in a side signal; inactive means no such curve, though single readings can be large or run the other way; the % refers to the signal ratio;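 further: 0% = DMSO basal wells and 100% = rosiglitazone at 2 µM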). The following applies: HEK293 PPARg-UAS-bla, beta-lactamase ratio, 16 h, percent of rosiglitazone response, DMSO as zero; series mostly up to 76.7 µM. The essentials:
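Test agents, titrated, stimulated HEK293 UAS-bla cells overnight (16 h, 37 C). Substrate CCF4 was then added for two hours at room temperature before fluorescence reading.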

Assay [14] shares this target. Briefly: qHTS assay for small molecule antagonists of peroxisome proliferator-activated receptor gamma signaling (AID 588537; active means well fitted inhibition curve with a large enough effect in the signal ratio, with a control signal flat, not every such curve was filed as active; inconclusive means small, poorly fitted or top-dose-only effect, or effect the other way, or a change in a side signal; the % refers to the signal ratio;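 further: reporter cells co-stimulated with 50 nM rosiglitazone agonist during compound treatment; % of control where 0% means no effect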). The following applies: HEK293 PPARg-UAS-bla, beta-lactamase ratio, antagonist mode; series mostly up to 76.8 µM. Summed up:
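We seeded GeneBLAzer HEK293 reporter cells at 3000 per well, allowed 6-6.5 h attachment at 37 C, then co-treated with test compound titrations and 50 nM rosiglitazone overnight (16 h). Inhibition was quantified from 460/530 nm emission ratios.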

Assay [15] in a line: qHTS assay for small molecule agonists of the antioxidant response element (ARE) signaling pathway (AID 651741; active means well fitted activation curve with a large enough effect in the signal ratio; inconclusive means small, poorly fitted or top-dose-only effect, or effect the other way, or a change in a side signal; the % refers to the signal ratio; further: potency means the concentration at half of the fitted maximal effect). The following applies: HepG2 ARE-bla reporter, beta-lactamase FRET ratio, 16 h; series mostly up to 96 µM. Summed up: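 Compounds in DMSO are pinned onto HepG2 ARE-bla cells (2,000/well) that were preincubated 5 h; plates stay 16 h at 37 C, then beta-lactamase activity is detected with LiveBLAzer B/G substrate by fluorescence.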

Assay [16] is described as follows: qHTS assay for small molecule activators of the nuclear factor-kappa B (NF-kB) signaling pathway (AID 651749; active means well fitted activation curve with a large enough effect in the signal ratio; inconclusive means small, poorly fitted or top-dose-only effect, or a change in a side signal; the % refers to the signal ratio; further: % of control where 0% means no effect). The following applies: NF-kB-bla ME-180 cells, beta-lactamase FRET ratio, 16 h; stronger effect = higher value. Summed up:
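Screening used 2,000 ME-180 reporter cells per well exposed to pinned compound (23 nL) or DMSO; after 16 hr at 37C, beta-lactamase expression under NF-kB control was assessed through FRET.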

The nature of assay [17]: qHTS assay for small molecule antagonists of peroxisome proliferator-activated receptor delta signaling (AID 588535; active means well fitted inhibition curve with a large enough effect in the signal ratio, with a control signal flat, not every such curve was filed as active; inconclusive means small, poorly fitted or top-dose-only effect, or effect the other way, or a change in a side signal; inactive means no such curve, though single readings can be large or run the other way; the % refers to the signal ratio;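 on max response: cells co-treated with a PPAR-delta agonist as stimulator during compound exposure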). The following applies: HEK293T PPARd-UAS-bla, beta-lactamase FRET ratio, 18 h; 460 nm channel. The essentials:
(§1)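 Reporter: UAS-bla under PPAR-delta response element, HEK293T host. Medium: 2% charcoal/dextran FBS. Dosing: titration, 18 hrs, 37 C. Detection: CCF4, 2 hrs RT, 405 ex/460 and 530 em.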

Assay [18] has as its target Peroxisome proliferator-activated receptor delta (Homo sapiens) (UniProt Q03181). The assay is described as above. Particulars: HEK293T PPARd-UAS-bla, beta-lactamase FRET ratio, 18 h; series mostly up to 76.7 µM. The essentials: as §1
Assay [19] concerns the target Vitamin D3 receptor (Homo sapiens) (UniProt P11473). The experiment in a line: qHTS assay for small molecule agonists of vitamin D receptor signaling (AID 588543; calls by dose curve;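 further: 0% = DMSO basal and 100% = reference agonist control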). The following applies: HEK293T VDR-UAS-bla, beta-lactamase ratio, 16 h; series mostly up to 76.8 µM. Summed up:
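GeneBLAzer VDR-UAS-bla HEK293T cells in 2% charcoal-stripped FBS medium were dosed with compound titrations for 16 h at 37 °C; CCF4 β-lactamase readout (405 nm ex, 460/530 nm em). EC50 and efficacy from Hill fits, normalized to 50 nM calcitriol (100%) and DMSO (0%).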

The nature of assay [20]: qHTS assay for small molecule disruptors of the mitochondrial membrane potential - 5 hr assay (AID 651755; calls by dose curve; further: on the % scale 0 is the no-effect control and ±100 the full control effect; nearly all actives have a fitted effect of over 40% in size). Particulars: JC-1-type ratio dye; series mostly up to 92.2 µM. Summed up:
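HepG2 cells, attached overnight at 37C, were exposed to compound or DMSO for 5 hr at 37C, 5% CO2. Mito-MPS dye was then added for 30 min, and fluorescence read at 490/535 nm (monomers) and 540/590 nm (aggregates).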

Sequence of Glucocorticoid receptor (Homo sapiens) (P04150 whole entry, looked up): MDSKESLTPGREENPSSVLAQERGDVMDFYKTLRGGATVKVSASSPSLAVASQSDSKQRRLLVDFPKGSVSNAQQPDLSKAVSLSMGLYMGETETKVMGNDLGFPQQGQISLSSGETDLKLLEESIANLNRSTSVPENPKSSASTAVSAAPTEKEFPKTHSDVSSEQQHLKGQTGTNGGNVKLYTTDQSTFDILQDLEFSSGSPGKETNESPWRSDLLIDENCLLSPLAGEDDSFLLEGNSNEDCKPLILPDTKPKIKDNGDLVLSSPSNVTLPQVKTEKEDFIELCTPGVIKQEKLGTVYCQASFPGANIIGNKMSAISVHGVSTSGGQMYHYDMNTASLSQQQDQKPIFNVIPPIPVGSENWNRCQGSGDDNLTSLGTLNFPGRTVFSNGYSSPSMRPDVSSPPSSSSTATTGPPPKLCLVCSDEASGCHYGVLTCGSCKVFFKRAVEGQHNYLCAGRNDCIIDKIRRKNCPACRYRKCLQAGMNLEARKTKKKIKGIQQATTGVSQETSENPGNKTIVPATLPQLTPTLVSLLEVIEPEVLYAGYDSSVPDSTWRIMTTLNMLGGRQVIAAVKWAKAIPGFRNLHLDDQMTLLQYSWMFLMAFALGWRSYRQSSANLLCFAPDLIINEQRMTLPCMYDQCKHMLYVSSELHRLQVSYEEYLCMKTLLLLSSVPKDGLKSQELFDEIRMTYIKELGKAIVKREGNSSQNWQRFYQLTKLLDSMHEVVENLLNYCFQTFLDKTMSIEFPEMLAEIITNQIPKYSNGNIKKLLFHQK
Sequence of Tumor necrosis factor (Homo sapiens) (P01375 whole entry, looked up): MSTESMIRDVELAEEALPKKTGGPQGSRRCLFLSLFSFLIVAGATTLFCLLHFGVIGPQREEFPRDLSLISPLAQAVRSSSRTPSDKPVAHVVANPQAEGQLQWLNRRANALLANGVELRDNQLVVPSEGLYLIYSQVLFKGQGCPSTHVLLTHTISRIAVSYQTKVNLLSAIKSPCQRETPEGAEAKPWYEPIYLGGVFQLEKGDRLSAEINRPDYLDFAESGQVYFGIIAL
Sequence of Peroxisome proliferator-activated receptor gamma (Homo sapiens) (P37231 whole entry, looked up): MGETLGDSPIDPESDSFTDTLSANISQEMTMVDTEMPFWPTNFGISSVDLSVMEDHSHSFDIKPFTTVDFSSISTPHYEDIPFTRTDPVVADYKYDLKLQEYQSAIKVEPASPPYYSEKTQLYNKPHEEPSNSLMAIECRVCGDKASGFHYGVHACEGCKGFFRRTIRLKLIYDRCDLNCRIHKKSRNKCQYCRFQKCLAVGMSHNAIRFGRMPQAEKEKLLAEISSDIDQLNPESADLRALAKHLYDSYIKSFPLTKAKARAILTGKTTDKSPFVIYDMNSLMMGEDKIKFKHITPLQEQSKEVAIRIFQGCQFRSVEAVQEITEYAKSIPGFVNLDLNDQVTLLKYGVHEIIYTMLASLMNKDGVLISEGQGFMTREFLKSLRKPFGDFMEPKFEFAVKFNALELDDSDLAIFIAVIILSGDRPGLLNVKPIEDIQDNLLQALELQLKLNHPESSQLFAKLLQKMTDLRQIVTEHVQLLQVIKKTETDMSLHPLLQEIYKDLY
Sequence of Nuclear receptor ROR-gamma (Homo sapiens) (P51449 whole entry, looked up): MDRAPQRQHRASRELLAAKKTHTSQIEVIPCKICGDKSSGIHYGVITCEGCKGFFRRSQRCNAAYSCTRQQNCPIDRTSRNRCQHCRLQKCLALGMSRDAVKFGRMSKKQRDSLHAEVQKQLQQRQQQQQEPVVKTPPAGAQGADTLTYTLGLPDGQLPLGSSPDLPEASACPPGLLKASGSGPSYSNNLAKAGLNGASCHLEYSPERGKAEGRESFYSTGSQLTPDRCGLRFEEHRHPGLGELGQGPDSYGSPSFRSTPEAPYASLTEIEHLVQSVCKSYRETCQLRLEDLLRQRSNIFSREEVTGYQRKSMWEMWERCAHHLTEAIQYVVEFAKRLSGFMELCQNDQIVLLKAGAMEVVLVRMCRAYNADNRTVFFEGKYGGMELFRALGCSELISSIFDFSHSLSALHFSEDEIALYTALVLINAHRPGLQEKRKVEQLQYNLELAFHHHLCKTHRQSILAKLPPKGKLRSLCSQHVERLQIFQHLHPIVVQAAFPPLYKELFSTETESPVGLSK
Sequence of Estrogen receptor (Homo sapiens) (P03372 whole entry, looked up): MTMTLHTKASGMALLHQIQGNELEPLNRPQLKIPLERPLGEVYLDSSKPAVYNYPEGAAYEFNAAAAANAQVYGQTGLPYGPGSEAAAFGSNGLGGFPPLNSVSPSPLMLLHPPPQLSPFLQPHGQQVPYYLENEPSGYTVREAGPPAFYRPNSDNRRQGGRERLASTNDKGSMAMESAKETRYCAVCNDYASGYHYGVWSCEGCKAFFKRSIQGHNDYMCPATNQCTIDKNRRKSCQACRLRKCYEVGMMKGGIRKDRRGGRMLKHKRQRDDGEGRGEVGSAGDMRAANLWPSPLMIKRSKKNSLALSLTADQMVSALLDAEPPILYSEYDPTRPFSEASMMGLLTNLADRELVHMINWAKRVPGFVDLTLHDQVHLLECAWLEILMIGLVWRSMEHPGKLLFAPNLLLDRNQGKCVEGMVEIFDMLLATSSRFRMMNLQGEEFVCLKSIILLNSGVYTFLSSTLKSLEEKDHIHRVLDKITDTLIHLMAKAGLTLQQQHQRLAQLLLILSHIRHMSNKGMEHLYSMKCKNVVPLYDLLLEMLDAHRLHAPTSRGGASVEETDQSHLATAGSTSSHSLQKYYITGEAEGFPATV
Sequence of Bile acid receptor (Homo sapiens) (Q96RI1 whole entry, looked up): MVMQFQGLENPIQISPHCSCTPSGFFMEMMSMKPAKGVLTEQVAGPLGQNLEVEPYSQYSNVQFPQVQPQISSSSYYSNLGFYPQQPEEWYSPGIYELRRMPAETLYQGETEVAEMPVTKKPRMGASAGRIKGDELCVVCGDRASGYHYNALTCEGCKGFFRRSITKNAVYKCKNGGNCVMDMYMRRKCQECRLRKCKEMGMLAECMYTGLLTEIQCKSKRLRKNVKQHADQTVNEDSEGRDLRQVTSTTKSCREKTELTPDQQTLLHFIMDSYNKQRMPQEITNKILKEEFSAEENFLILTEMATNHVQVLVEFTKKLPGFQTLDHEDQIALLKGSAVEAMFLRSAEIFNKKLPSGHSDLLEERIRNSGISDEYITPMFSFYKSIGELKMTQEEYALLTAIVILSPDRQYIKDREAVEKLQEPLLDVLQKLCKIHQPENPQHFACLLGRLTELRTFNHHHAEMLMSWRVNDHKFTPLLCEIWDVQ
Sequence of Vitamin D3 receptor (Homo sapiens) (P11473 whole entry, looked up): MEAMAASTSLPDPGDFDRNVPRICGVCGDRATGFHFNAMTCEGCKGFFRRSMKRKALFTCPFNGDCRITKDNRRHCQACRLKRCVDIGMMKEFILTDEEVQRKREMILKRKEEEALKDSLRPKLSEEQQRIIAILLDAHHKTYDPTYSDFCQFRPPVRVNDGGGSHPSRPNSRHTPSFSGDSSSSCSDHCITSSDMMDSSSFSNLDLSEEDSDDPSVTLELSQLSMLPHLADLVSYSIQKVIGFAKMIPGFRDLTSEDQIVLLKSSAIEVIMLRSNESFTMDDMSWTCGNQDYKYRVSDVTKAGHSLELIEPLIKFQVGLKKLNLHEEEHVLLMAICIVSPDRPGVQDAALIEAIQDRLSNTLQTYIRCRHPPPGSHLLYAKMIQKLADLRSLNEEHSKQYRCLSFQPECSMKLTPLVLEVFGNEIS
Sequence of Peroxisome proliferator-activated receptor delta (Homo sapiens) (Q03181 whole entry, looked up): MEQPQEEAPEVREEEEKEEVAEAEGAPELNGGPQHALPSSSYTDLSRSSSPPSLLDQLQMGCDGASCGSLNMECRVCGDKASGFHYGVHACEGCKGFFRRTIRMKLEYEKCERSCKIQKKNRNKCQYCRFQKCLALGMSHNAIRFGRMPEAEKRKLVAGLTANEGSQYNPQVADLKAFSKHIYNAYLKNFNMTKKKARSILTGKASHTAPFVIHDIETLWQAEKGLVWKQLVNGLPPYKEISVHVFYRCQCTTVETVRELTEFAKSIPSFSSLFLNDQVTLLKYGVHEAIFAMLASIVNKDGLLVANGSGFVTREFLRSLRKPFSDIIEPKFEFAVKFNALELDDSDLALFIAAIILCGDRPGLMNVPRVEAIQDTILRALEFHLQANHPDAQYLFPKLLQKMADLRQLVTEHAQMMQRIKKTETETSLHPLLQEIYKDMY

For the compound `COP(=S)(OC)SCn1nnc2ccccc2c1=O`, the Potency in assay [1] is > 92 µM (inactive); in assay [2] it was > 92 µM (inactive); in assay [6], 31.6 µM [inconclusive] (active). The Potency entry in assay [3], in assay [4], in [5] and in [8] was “inactive” each time. The outcome in assay [7] was inactive.

For `CCOC(=O)CC(SP(=O)(OC)OC)C(=O)OCC` (stereo not drawn), the values for the Potency in assay [1] and in assay [15] were > 92 µM (inactive) and 42.2 µM (active), respectively. Also, the Potency entry in assay [3], in [9], in assay [4], in assay [5] and in assay [14] was “inactive” in each case. Moreover, the activation in assay [10] is -1.01% (inactive) and 1.76% (inactive); in [11] it was 2.95% (inactive); in [16], -1.06% (inactive) and 1.21% (inactive). The result in assay [12], in assay [13] and in assay [7] was inactive.

For `CC(C)[N+](=O)[O-]`, the Potency in [2] was > 92 µM (inactive). Moreover, the Potency result in assay [3], in assay [9], in assay [5] and in assay [8] was “inactive” throughout. In addition, the activation is -1.29% (inactive) in assay [10], -6.88% (inactive) in [11] and -0.258% (inactive) in [16]. Besides, the max response in [17] came out at 7.55%. Also, the result in assay [18] and in [13] was inactive.

Regarding `Oc1c(Cl)c(Cl)cc(Cl)c1Cl`, the Potency in [1] was 49.1 µM (active); in [2], > 92 µM (inactive); in assay [15], 66.8 µM (active); in assay [8], 21.1 µM (active). Besides, the Potency result in assay [3], in assay [4] and in [5] was “inactive” throughout. Further, the activation in assay [10] was 3.3% (inactive). For the same compound, the max response in assay [17] is -31%. Further, the result in assay [13] and in assay [7] was inactive.

With `O=[N+]([O-])c1cc(Cl)c(Cl)c(Cl)c1`, the Potency in assay [2] was > 92 µM (inactive). Moreover, the Potency result in [3], in assay [4] and in assay [6] was “inactive” throughout. In addition, the activity change, negative = cytotoxicity in assay [9] is -119% (active). The values for the activation in assay [10] and in [16] were -2.43% (inactive) and -1.89% (inactive), respectively. Moreover, the max response in assay [17] is 30.2%. For the same compound, the result in assay [18], in assay [13] and in [19] was inactive.

For the compound `Nc1ncc([N+](=O)[O-])s1`, in assay [1], the Potency is > 92 µM (inactive). Further, the Potency result in [3], in assay [4], in assay [5], in assay [6], in [20] and in assay [8] was “inactive” in each case. Besides, the values for the activation in assay [10] and in assay [16] were -2.74% (inactive) and 0.765% (inactive), respectively. Besides, the result in [12], in assay [13], in assay [19] and in [7] was inactive. In assay [17], the max response turned out to be 30.2%.

Source of the values: PubChem BioAssay (NCATS).
